Reference: PubChem BioAssay (NCATS)
Inconclusive results are not listed. Entries that show only a call come without a potency. The source made the active and inactive calls. The call rests on the fitted dose curve; in most records, active means well fitted curve in the direction sought with a large enough effect; inconclusive means small, poorly fitted or top-dose-only effect, or another doubt; inactive means no such curve, though single readings can be large; an effect the other way counts as inactive or inconclusive.

Columns and labels:
[1] = qHTS assay for small molecule disruptors of mitochondrial membrane potential screened against the NCATS CANVASS Library (AID 1347389); further: series mostly up to about 46 µM; nearly all actives have a fitted effect of over 60% in size
Method in brief: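 Compounds tested in 11-point qHTS series on HepG2 cells for 1 hr; membrane-potential dye added for 30 min at 37C. Lower red-to-green ratio indicates loss of potential.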

[2] = qHTS for activators of Nrf2/ARE signaling pathway screened against the NCATS CANVASS Library (AID 1347391); further: nearly all actives have a fitted effect of over 60% in size; further: potency means the concentration at half of the fitted maximal effect
Method in brief: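 Cells carrying an ARE-driven beta-lactamase reporter (HepG2 background) are dosed for 16 h, then stained with CCF4. Cell viability in the same wells is measured by CellTiter-Glo luminescence.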

[3] = qHTS for activators of dead-cell proteases activity screened against the NCATS CANVASS Library (AID 1347392);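 further: luminescence from protease leaking out of membrane-damaged cells cleaving impermeant substrate; rising signal means more cytotoxicity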
Method in brief: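 HepG2 cells (2000/well) attached 18 h at 37C, then exposed 5 h to compounds (11-point qHTS). Dead-cell protease activity read as luminescence from cell-impermeant AAF-aminoluciferin substrate after 15 min at room temperature.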

[4] = qHTS for inhibitors of ER calcium dysfunction: SERCaMP assay screened against the NCATS CANVASS Library (AID 1347393); further: nearly all actives have a fitted effect of over 40% in size; further: potency means the concentration at half of the fitted maximal effect
Method in brief: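 qHTS in SH-SY5Y reporter cells: 16 h compound pretreatment, 4 h thapsigargin, then secreted Gaussia luciferase measured by luminescence.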

[5] = Vero-766 cells viability qHTS against the NCATS CANVASS Library: Counterscreen for Zika virus inhibition assay (AID 1347394); further: series mostly up to about 46 µM; nearly all actives have a fitted effect of over 60% in size
Method in brief: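 CellTiter Glo luminescence measured cytotoxicity after 72 h at 37C in uninfected Vero 766 cells, plated at 1000 cells/well. Compounds were applied in an 11-point series. Wells without cells defined 100% inhibition.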

[6] = qHTS for inhibitors of Wild type Zika virus screened against the NCATS CANVASS Library (AID 1347396);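 further: ATP luminescence of surviving cells so rescue from viral cell killing; series mostly up to about 46 µM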
Method in brief: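 Using ATP-based luminescence (CellTiter Glo), this screen scores rescue of Vero 766 cells from wild-type Zika killing at 72 h post-infection. Compounds are tested in a concentration series.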

[7] = Viability qHTS for inhibitors of the SERCaMP assay screened against the NCATS CANVASS Library (AID 1347400); further: series mostly up to about 92 µM; nearly all actives have a fitted effect of over 70% in size
Method in brief: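 Cytotoxicity counter-screen: ATP content (CellTiter-Glo luminescence) of SH-SY5Y-GLuc SERCaMP MJH297 cells after 48 h at 37C with compounds in an 11-point qHTS series.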

[8] = Redox Reaction Profiling qHTS: Assay Interference Panel against the NCATS CANVASS Library (AID 1347401)
Method in brief: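 Resazurin (5 uM) conversion to resorufin measured with 200 uM DTT in 50 mM HEPES pH 7.3, 50 mM NaCl. Compounds tested in 11-point qHTS series. Fluorescence (ex 525/em 598 nm) read before and after 15 min dark incubation.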

[9] = qHTS to identify inhibitors of the type 1 interferon - major histocompatibility complex class I in skeletal muscle: primary screen against the NCATS Mechanism Interrogation Plate v5.0 (MIPE) Libary (AID 1347411); further: nearly all actives have a fitted effect of over 65% in size
Method in brief: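 Cells were genome-edited human myoblasts carrying a HiBit tag on endogenous HLA-B. They were treated with IFN-beta (4.0 ng/ml) and titrated compounds (top 46 uM) for 24 hrs before lytic HiBiT detection.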

[10] = Secretion counterscreen for inhibitors of the SERCaMP assay screened against the NCATS CANVASS Library (AID 1347390);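 further: light from luciferase secreted into medium read as a measure of general secretion; series mostly up to about 77 µM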
Method in brief: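 Counterscreen for secretory-pathway interference: after 4 h attachment, SH-SY5Y-GLuc cells were exposed 20 hours to compounds (final 0.001 - 77 uM), then coelenterazine added and GLuc luminescence recorded; Brefeldin A served as control.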

Structure (SMILES): O=C(/C=C/C=C/c1ccc2c(c1)OCO2)N1CCCCC1
- outcome [1]: inactive
- Potency [2]: inactive
- outcome [3]: inactive
- Potency [4]: 60.5 µM (active)
- outcome [5]: inactive
- outcome [6]: inactive
- outcome [7]: inactive
- outcome [8]: inactive
- outcome [9]: inactive

Structure (SMILES): O=C(O)CC1CCC(c2ccc(-c3ccc(Nc4ccc(C(F)(F)F)nc4)cn3)cc2)CC1 (stereo not given)
- outcome [9]: inactive

Structure (SMILES): CNc1nc(C)nc(N[C@H]2CCC[C@@H](C(=O)NCc3ccc(C#N)cc3C(F)(F)F)C2)n1
- outcome [9]: inactive

Structure (SMILES): CC(C)N(CCCNC(=O)Nc1ccc(C(C)(C)C)cc1)C[C@H]1O[C@@H](n2ccc3c(N)ncnc32)[C@H](O)[C@@H]1O
- outcome [9]: inactive

Structure (SMILES): COCCCc1sc(-c2ccccc2)nc1C(=O)Nc1ccccc1-c1nc2cc(CN3CCCC3)cnc2s1
- outcome [9]: inactive

Structure (SMILES): Cc1ccccc1-n1nc(-c2c(-c3ccc(F)cc3)nn3c2NC[C@@H](CO)C3)ccc1=O
- outcome [9]: inactive

Structure (SMILES): CC(C)c1ccc2c(c1)CCC1[C@](C)(C(=O)O)CCC[C@]21C (stereo not given in full)
- outcome [1]: inactive
- outcome [10]: inactive
- outcome [3]: inactive
- Potency [4]: inactive
- outcome [5]: inactive
- outcome [6]: inactive
- outcome [7]: inactive
- outcome [8]: inactive

Structure (SMILES): Cc1c(F)cc(C(=O)NC2CC2)cc1-c1ccc(C(=O)NCC(C)(C)C)cn1
- outcome [9]: inactive

Structure (SMILES): Cc1ncc(Cl)cc1NCc1ccc(C(=O)NC(CC2CCCC2)C(=O)NC2CC2)s1 (stereo not given)
- outcome [9]: inactive

Structure (SMILES): N#CN1CCC[C@@H](n2nc(-c3ccc(Oc4ccc(F)cc4F)cc3)c(C(N)=O)c2N)C1
- outcome [9]: inactive

Structure (SMILES): CCc1cccc2c3c([nH]c12)[C@@](CC)(CC(=O)O)OCC3
- outcome [9]: inactive

Structure (SMILES): N#Cc1ccc(C2CCCc3cncn32)cc1 (stereo not given)
- outcome [9]: inactive

Structure (SMILES): CC(=O)O[C@H]1C[C@@]2(C)[C@@H](CC[C@H]3[C@@]4(C)C=CC(=O)[C@@H](C)[C@@H]4[C@H](OC(C)=O)C(=O)[C@@]32C)/C1=C(\CCC=C(C)C)C(=O)O
- outcome [1]: inactive
- outcome [10]: inactive
- Potency [2]: 20.9 µM (active)
- outcome [3]: inactive
- Potency [4]: 30.5 µM (active)
- outcome [5]: inactive
- outcome [7]: inactive
- outcome [8]: inactive
